# Experimental data published in PubChem BioAssay (NCATS).
# Where “and” joins values, the source holds several entries; their conditions need not be identical. Identical values can stand only once. Results filed as inconclusive are left out. Where a call stands in place of a potency, no number is given. Calls of active or inactive are those of the source. Unless noted, calls follow the shape of the dose curve; as a rule, active = well fitted curve in the direction sought with a large enough effect; inconclusive = small, poorly fitted or top-dose-only effect, or another doubt; inactive = no such curve, though single readings can be large; an effect the other way counts as inactive or inconclusive. Non-standard residues stand in square brackets, D forms with d. Residues, ends and D or L forms follow the SMILES beside them. Orn = NCCC[C@H](N)C(=O)O
# Legend:
# [1] = qHTS assay to identify small molecule inhibitors of chordoma cells - UCH-2 (AID 1259356); also: potency is read from the fitted curve at half-maximal effect
# [2] = P-glycoprotein substrates identified in KB-8-5-11 adenocarcinoma cell line, qHTS therapeutic library screen (AID 1346987); also: nearly all actives have a fitted effect of over 65% in size; also: potency is read from the fitted curve at half-maximal effect
# Procedure, shortened: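 In this qHTS, P-gp-rich KB-8-5-11 cells received library compounds across a concentration range. Viability was quantified by luminescence after 72 h at 37 degree C.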
# [3] = qHTS profiling of the MIPE4 collection as inhibitors of Plasmodium falciparum (HB3) proliferation (AID 743347; call rule not given here); conditions: P. falciparum HB3 in erythrocytes, SYBR Green DNA, 72 h; at 28.5 µM (top of the series) unless noted
# Procedure, shortened: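 Parasite DNA was quantified by SYBR Green I fluorescence (ex 485, em 535 nm) after overnight lysis in saponin/Triton buffer at room temperature. Cultures at 0.3% parasitemia and 2.5% hematocrit were first exposed to compound for 72 h at 37 C; signals were normalised to artemisinin (0.29 uM) and vehicle wells.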
# [4] = Identifying Small Molecule Inhibitors of Pancreatic Cancer Stem Cells (A2780, Spheroid) (AID 1259357); conditions: Potency: A2780 spheroid viability; also: potency is read from the fitted curve at half-maximal effect;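 also: spheroids pre-formed over 14 days in stem cell medium on hydrogel; compound exposure lasted 48 h before the ATP luminescence read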
# Procedure, shortened: (§1)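 Adherent (2D) versus sphere (3D) formats; spheres generated 14 d in SCM beforehand. Compound transferred by pin tool after 4 h, 48 h incubation, CellTiter-Glo endpoint.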
# [5] = Identifying Small Molecule Inhibitors of Pancreatic Cancer Stem Cells (SN12C, Adherent) (AID 1259358);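 also: potency is read from the fitted curve at half-maximal effect; cell survival measured after 48 h of compound exposure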
# Procedure, shortened: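 Pre-formed 14-day tumor spheroids or adherent cells dosed and incubated 48 h, 37C, 5% CO2. Viability assessed by CellTiter-Glo.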
# [6] = Identifying Small Molecule Inhibitors of Pancreatic Cancer Stem Cells (Panc1, Spheroid) (AID 1259359);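 also: potency is read from the fitted curve at half-maximal effect; compound exposure lasted 48 h before reading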
# Procedure, shortened: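 Endpoint: ATP-based luminescence, 48 h drug exposure. Bortezomib at 9.2 uM final as full-kill control; DMSO vehicle as negative control; activity normalized between vehicle and cell-free wells.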
# [7] = Identifying Small Molecule Inhibitors of Pancreatic Cancer Stem Cells (SN12C, Spheroid) (AID 1259360); conditions: Potency: SN12C spheroid viability; also: potency is read from the fitted curve at half-maximal effect
# Procedure, shortened: as §1
# [8] = Identifying Small Molecule Inhibitors of Pancreatic Cancer Stem Cells (Panc1, Adherent) (AID 1259362); conditions: Potency: viability; also: potency is read from the fitted curve at half-maximal effect
# Procedure, shortened: as §1
smiles,measurement,setting,value
CCOC(=O)O[C@]1(C(=O)COC(=O)CC)CC[C@H]2[C@@H]3CCC4=CC(=O)C=C[C@]4(C)[C@H]3[C@@H](O)C[C@@]21C,Potency,[1],inactive
same,Potency,[2],inactive
CC(C)C[C@@H]1NC(=O)[C@H](CCCN)NC(=O)[C@H](C(C)C)NC(=O)[C@@H]2CCCN2C(=O)[C@@H](Cc2ccccc2)NC(=O)[C@H](CC(C)C)NC(=O)[C@H](CCCN)NC(=O)[C@H](C(C)C)NC(=O)[C@@H]2CCCN2C(=O)[C@@H](Cc2ccccc2)NC1=O (cyclo(V[Orn]L[dF]PV[Orn]L[dF]P)),"growth, % of control",[3],4.03%
same,Potency,[1],8.2 µM (active)
same,Potency,[2],inactive
IC(I)I,Potency,[1],inactive
same,Potency,[2],inactive
CCCCC/C=C\C/C=C\CCCCCCCC(=O)O,Potency,[1],inactive
same,Potency,[2],inactive
C=C1C(=CC=C2CCC[C@@]3(C)[C@@H]2CC[C@H]3[C@H](C)CCCC(C)C)C[C@@H](O)C[C@@H]1O,"growth, % of control",[3],19.8%
same,Potency,[1],inactive
CC1=CCC(C(C)(C)O)CC1 (centres undefined),Potency,[1],inactive
same,Potency,[2],inactive
CCOc1ccc2c(c1)C(C)=CC(C)(C)N2,Potency,[1],inactive
same,Potency,[2],inactive
CCCCCCCCCCCC[n+]1ccc2ccccc2c1,Potency,[1],25.9 µM (active)
same,Potency,[2],inactive
CO[C@H](C(=O)[C@@H](O)[C@@H](C)O)C1Cc2cc3cc(O[C@H]4C[C@@H](O[C@H]5C[C@@H](O)[C@H](O)[C@@H](C)O5)[C@@H](O)[C@@H](C)O4)c(C)c(O)c3c(O)c2C(=O)[C@H]1O[C@H]1C[C@@H](O[C@H]2C[C@@H](O[C@H]3C[C@](C)(O)[C@H](O)[C@@H](C)O3)[C@H](O)[C@@H](C)O2)[C@H](O)[C@@H](C)O1 (some centres undefined),Potency,[1],inactive
same,Potency,[2],inactive
COc1ccc(C[C@@H](C)NC[C@H](O)c2ccc(O)c(NC=O)c2)cc1,Potency,[1],inactive
same,Potency,[2],inactive
CC(C)NCC1CCc2cc(CO)c([N+](=O)[O-])cc2N1 (centres undefined),Potency,[1],inactive
same,Potency,[2],inactive
O=CCCCC=O,Potency,[1],inactive
same,Potency,[2],inactive
CNC1CCN(C(Cc2cccc(-c3ccncc3)c2)C(=O)c2sc3c(F)ccc(F)c3c2Cl)CC1 (centres undefined),Potency,[4],inactive
same,Potency,[5],26.4 µM (active)
CC(=O)N[C@@H](CC(=O)N[C@@H](CCC(=O)O)C(=O)O)C(=O)O,Potency,[1],inactive
same,Potency,[2],inactive
CC(=O)Oc1c(C)cc(OCC(O)CNC(C)C)c(C)c1C (centres undefined),Potency,[1],inactive
same,Potency,[2],inactive
O=S(=O)(O)O,Potency,[1],inactive
same,Potency,[2],inactive
CC(=O)N(CC(C)C(=O)O)c1c(I)cc(I)c(N)c1I (centres undefined),Potency,[1],inactive
same,Potency,[2],inactive
OCCO[C@@H]1[C@@H](O)[C@H](O)[C@@H](CO)O[C@@H]1O,Potency,[1],inactive
same,Potency,[2],inactive
COC(=O)C1=C(C)NC(C)=C(C(=O)OCCCN2CCC(c3ccccc3)(c3ccccc3)CC2)[C@H]1c1cccc([N+](=O)[O-])c1,Potency,[4],inactive
CC1(C)C(C=C(Cl)Cl)C1C(=O)OCc1cccc(Oc2ccccc2)c1 (centres undefined),Potency,[1],inactive
same,Potency,[2],inactive
CC(=O)OCC(=O)[C@@]1(O)CC[C@H]2[C@@H]3C[C@H](C)C4=CC(=O)C=C[C@]4(C)[C@H]3[C@@H](O)C[C@@]21C,Potency,[1],inactive
same,Potency,[2],inactive
COc1cc2c(cc1O)CCN[C@]21CS[C@@H]2c3c(OC(C)=O)c(C)c4c(c3[C@H](COC1=O)N1[C@@H]2[C@H]2c3c(cc(C)c(OC)c3O)C[C@@H]([C@@H]1O)N2C)OCO4,Potency,[1],inactive
same,Potency,[2],1.46 µM (active) and 1.41 µM (active)
CC(=O)O[C@]1(C(C)=O)CC[C@H]2[C@@H]3CCC4=CC(=O)CC[C@]4(C)[C@@]3(F)[C@@H](O)C[C@@]21C,Potency,[1],inactive
same,Potency,[2],inactive
O=C(O)C1CCCN1 (centres undefined),Potency,[1],inactive
same,Potency,[2],inactive
CC(=O)OCC(=O)[C@@]12OC3(CCCC3)O[C@@H]1C[C@H]1[C@@H]3CCC4=CC(=O)C=C[C@]4(C)[C@@]3(F)[C@@H](O)C[C@@]12C,Potency,[1],inactive
same,Potency,[2],inactive
CCCC(=O)O[C@]1(C(=O)CCl)[C@H](C)C[C@@H]2[C@H]3CCC4=CC(=O)C=C[C@]4(C)[C@@]3(F)C(=O)C[C@@]21C,"growth, % of control",[3],7.79%
same,Potency,[1],inactive
same,Potency,[2],13 µM (active)
CCC(=O)OCC(=O)[C@@]1(OC(=O)CC)[C@H](C)C[C@H]2[C@H]3[C@H]([C@@H](O)C[C@@]21C)[C@@]1(C)C=CC(=O)C=C1C[C@H]3Cl,Potency,[1],inactive
same,Potency,[2],inactive
CC(C)N=c1cc2n(-c3ccc(Cl)cc3)c3ccccc3nc-2cc1Nc1ccc(Cl)cc1,"growth, % of control",[3],47.5%
same,Potency,[1],inactive
O=C(O)c1cc(=O)c2c3nc4ccccc4oc-3cc(=O)c2[nH]1,Potency,[1],inactive
same,Potency,[2],inactive
NC(=O)Nc1cc(-c2ccc(CN3CCOCC3)c(F)c2)sc1C(=O)N[C@H]1CCCNC1,Potency,[4],20.9 µM (active)
same,Potency,[5],0.833 µM (active)
same,Potency,[6],9.35 µM (active)
same,Potency,[7],16.6 µM (active)
same,Potency,[8],0.833 µM (active)
